Inconclusive results are not listed. A number with no mark means an inactive call. Activity calls are given as the source filed them. The call rests on the fitted dose curve; in most records, active means well fitted activation curve with a large enough effect; inconclusive means small, poorly fitted or top-dose-only effect; inactive means no such curve, though single readings can be large or run the other way.
molecular target: Arylsulfatase A (Homo sapiens) (UniProt P15289); assay: qHTS screen for enhancers of Arylsulfatase A (ASA1): LOPAC Validation Assay (AID 720538); details: ASA enzyme activity, LOPAC qHTS enhancer assay; series mostly up to 57.5 µM; activity change, positive = activation: at the top concentration; on activity change, positive = activation: 0% is about no effect
Sequence (P15289 whole entry, looked up): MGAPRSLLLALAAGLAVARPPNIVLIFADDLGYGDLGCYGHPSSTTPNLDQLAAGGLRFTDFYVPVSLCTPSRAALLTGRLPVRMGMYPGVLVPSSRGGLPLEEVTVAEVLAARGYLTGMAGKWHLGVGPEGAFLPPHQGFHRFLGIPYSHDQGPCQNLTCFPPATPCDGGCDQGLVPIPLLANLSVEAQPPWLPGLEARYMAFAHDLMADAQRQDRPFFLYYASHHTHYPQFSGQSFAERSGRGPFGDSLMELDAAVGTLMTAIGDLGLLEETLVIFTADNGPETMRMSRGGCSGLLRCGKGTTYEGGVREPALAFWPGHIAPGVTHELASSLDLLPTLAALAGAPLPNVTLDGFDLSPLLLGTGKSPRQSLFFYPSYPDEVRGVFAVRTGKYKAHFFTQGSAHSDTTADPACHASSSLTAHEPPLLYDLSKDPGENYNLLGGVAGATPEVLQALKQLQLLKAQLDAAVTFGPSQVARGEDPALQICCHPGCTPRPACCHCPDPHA
Excerpt: Lysosomal storage diseases (LSDs) are caused by genetic mutations in genes encoding proteins important for normal lysosomal function. In affected patients, symptoms are usually not manifested unless the mutations result in more than 90% reduction of enzymatic activity of a specific lysosomal enzyme. […] Small molecules could function as enzyme enhancement agents by binding to and stabilizing mutant misfolded proteins in the endoplasmic reticulum (ER), allowing them to evade the ER associated degradation (ERAD), and eventually reach the lysosome. Moreover, small molecules is hypothesized to be able to enhance the residual activity of deficient lysosomal enzyme by either interacting directly with the mutant enzyme or indirectly by acting in different cellular pathways; resulting to increased levels of the mutant and partially functional protein in the lysosomal compartment.
A cell based assay in 1536 well plate format was developed to evaluate activity of the lysosomal sulfatase ASA1 enzyme. ASA1 is deficient in metachromatic leukodystrophy (MLD), an LSD characterized by progressive neurodegeneration for which specific treatment is not available. Compounds that are active may therefore have some therapeutic application for this disease. This assay was used to validate the ASA1 qHTS using the Sigma LOPAC library. In this assay increase in signal = enhanced ASA1 activity. Activation is the desired outcome for this assay.
NIH Chemical Genomics Center [NCGC]
NIH Molecular Libraries Probe Centers Network [MLPCN]
Assay Submitter (PI): Gustavo Maegawa, Johns Hopkins University School of Medicine
[2] Gieselmann V, et al. Acta Paediatr Suppl. 2008; 97: 15-21
Four microliter (~8,000 cells/well) of SV40-transformed skin fibroblasts from an MLD patient (ASA-I179S) were seeded into a 1,536 solid white plate. Cells were left to adhere for 6 hrs, followed by addition of 23 nL of compounds. Cells were incubated with compounds for 48h at 37 degree C and 5% CO2. Four microliter of 1 mM pNCS substrate/lysis buffer (0.5mM pNCS final concentration) was added and incubated for 14h at room temperature. To stop the reaction, […] of 5 N of NaOH (1N NaOH final concentration) was then added and fluorescence was measured using the ViewLux plate reader (Ex=525 nm; Em=598 nm).
Potency means the concentration at half of the fitted maximal effect.

Row | Structure (SMILES) | activity change, positive = activation | outcome | Potency
1 | Clc1ccc2c(c1)C(N1CCNCC1)=Nc1ccccc1O2 | 3.89% |  | 
2 | COc1cc2nc(N3CCN(C(=O)c4ccco4)CC3)nc(N)c2cc1OC |  | inactive | 
3 | O=C1c2c(O)ccc(O)c2C(=O)c2c(NCCNCCO)ccc(NCCNCCO)c21 |  |  | 23.9 µM (active)
4 | COC(=O)Nc1nc2ccc(C(=O)c3cccs3)cc2[nH]1 | -144% |  | 
5 | NS(=O)(=O)c1cc2c(cc1Cl)NCNS2(=O)=O | -2.57% |  | 
6 | CCOC(=O)C(C)(C)Oc1ccc(Cl)cc1 | 9.44% |  | 
7 | COc1ccc2c(c1)c(CC(=O)O)c(C)n2C(=O)c1ccc(Cl)cc1 | -1.18% |  | 
8 | COc1cc2c(c(OC)c1OC)-c1ccc(OC)c(=O)cc1[C@@H](NC(C)=O)CC2 | 16.6% |  | 
9 | COc1ccc2[nH]cc(CCNC(C)=O)c2c1 | -23.9% |  | 
10 | CCc1cccc2c3c([nH]c12)C(CC)(CC(=O)O)OCC3 (stereo not given) | 22.6% |  | 
11 | Cc1cn([C@H]2C=C[C@@H](CO)O2)c(=O)[nH]c1=O | -2.25% |  | 
12 | CCC1(c2ccccc2)C(=O)NCNC1=O | 13.6% |  | 
13 | CC#C[C@]1(O)CC[C@H]2[C@@H]3CCC4=CC(=O)CCC4=C3[C@@H](c3ccc(N(C)C)cc3)C[C@@]21C |  | inactive | 
14 | COc1nc(C)nc(Cl)c1NC1=NCCN1 | 0.517% |  | 
15 | Nc1nnc(-c2cccc(Cl)c2Cl)c(N)n1 | 4.36% |  | 
16 | CC(C)(Oc1ccc(C2CC2(Cl)Cl)cc1)C(=O)O (stereo not given) |  | inactive; inhibitor; fitted 2.3934 uM | 
17 | Nc1ccn([C@H]2CC[C@@H](CO)O2)c(=O)n1 |  | inactive | 
18 | N[C@@H](Cc1c[nH]c2ccc(O)cc12)C(=O)O |  | inactive | 
19 | Fc1ccc([C@@H]2CCNC[C@H]2COc2ccc3c(c2)OCO3)cc1 | -2.49% |  | 
20 | O=C1Cc2cc(CCN3CCN(c4nsc5ccccc45)CC3)c(Cl)cc2N1 | -36.1% |  | 

Row | Structure (SMILES) | activity change, positive = activation | outcome | Potency
21 | NC12CC3CC(CC(C3)C1)C2 | -19.3% |  | 
22 | COc1ccccc1N1CCN(CC(O)COc2cccc3ccccc23)CC1 (stereo not given) | 16.8% |  | 
23 | CN1CCC(=C2c3ccccc3C=Cc3ccccc32)CC1 | -16.7% |  | 
24 | Cn1c(=O)c2c(ncn2C)n(C)c1=O |  | inactive | 
25 | CCN1CCCC1CNC(=O)c1cc(S(=O)(=O)CC)c(N)cc1OC (stereo not given) |  | inactive | 
26 | CN(C)CCOC(c1ccccc1)c1ccccc1 | -21% |  | 
27 | COc1ccc(CCN(C)CCCC(C#N)(c2ccc(OC)c(OC)c2)C(C)C)cc1OC (stereo not given) |  | inactive | 
28 | CC1COc2c(N3CCN(C)CC3)c(F)cc3c(=O)c(C(=O)O)cn1c23 (stereo not given) |  | inactive; inhibitor; fitted 4.2562 uM | 
29 | CS(=O)(=O)Nc1ccc([N+](=O)[O-])cc1Oc1ccccc1 |  | inactive | 
30 | Clc1ccccc1C(c1ccccc1)(c1ccccc1)n1ccnc1 | -52% |  | 
31 | Cc1cn([C@H]2C[C@H](N=[N+]=[N-])[C@@H](CO)O2)c(=O)[nH]c1=O |  | inactive | 
32 | CC(C)C(=O)Nc1ccc([N+](=O)[O-])c(C(F)(F)F)c1 | -11.5% |  | 
33 | CN(Cc1cnc2nc(N)nc(N)c2n1)c1ccc(C(=O)N[C@@H](CCC(=O)O)C(=O)O)cc1 |  | inactive | 
34 | CC(C(=O)O)c1cccc(C(=O)c2ccccc2)c1 (stereo not given) | 19.6% |  | 
35 | CN1C(C(=O)Nc2ccccn2)=C(O)c2ccccc2S1(=O)=O | -41.4% |  | 
36 | CCCNCC(O)COc1ccccc1C(=O)CCc1ccccc1 (stereo not given) | 56.5% |  | 
37 | Clc1ccc(C(c2ccccc2Cl)C(Cl)Cl)cc1 (stereo not given) |  | inactive | 
38 | CN(C)c1nc(N(C)C)nc(N(C)C)n1 | -48.4% |  | 
39 | Cc1cc(C(C)(C)C)c(O)c(C)c1CC1=NCCN1 |  | inactive | 
40 | CN(C)CCCN1c2ccccc2CCc2ccc(Cl)cc21 | -1.33% |  | 

Source: PubChem BioAssay (NCATS)
